Shown are actives, neighbours in structure and some others; about 3.5% of the full set was active somewhere.
Tau fluor counter – Counterscreen qHTS for Inhibitors of Tau Fibril Formation, Fluorescence Polarization; tau K18 P301L Alexa594 fluorescence, heparin fibrillization; Potency, µM (titrated, usually from 57.7 µM); 0.93% of 280,000 active; AID 1463, 2008; also: nearly all actives have a fitted effect of over 55% in size
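Human K18 P301L tau (15 uM unlabeled plus 0.24 uM Alexa 594-labeled, final) in 100 mM sodium acetate pH 7 was mixed with compound and 20 uM heparin and incubated 6 hr at 37 C.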
Tau fibril FP – qHTS for Inhibitors of Tau Fibril Formation, Fluorescence Polarization | Microtubule-associated protein tau (Homo sapiens), P10636 | K18 P301L tau heparin fibrillization, Alexa594 FP, 6 h | Potency, µM (titrated, usually from 57.7 µM), most hits filed as inhibitors | 0.39% of 280,000 active; also: nearly all actives have a fitted effect of over 55% in size
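K18 P301L tau (15 uM unlabeled/0.24 uM Alexa 594-labeled, final) + compound + heparin 20 uM final; 100 mM NaOAc pH 7; 6 hr 37 C; ThT 30 uM final added, 1 hr RT; FP ex 555/em 632 nm.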
KDM4E inh – qHTS Assay for Inhibitors of Human Jumonji Domain Containing 2E (JMJD2E). 1.6% of 230,000 active. Lysine-specific demethylase 4E (Homo sapiens), B2RXH2. Potency, µM (series often up to 57.1 µM), hits mostly inhibitors. JMJD2E catalytic domain, FDH-coupled NADH fluorescence (FDH is formaldehyde dehydrogenase); also: nearly all actives have a fitted effect of over 50% in size
TexasRed fluor – Total Fluorescence Counterscreen for Inhibitors of the Interaction of Thyroid Hormone Receptor and Steroid Receptor Coregulator 2. Potency, µM (doses to about 106 µM). TRb/SRC2 Texas Red total fluorescence interference. 0.29% of 280,000 active; active = well fitted curve in either direction with a large enough effect; inconclusive = small, poorly fitted or top-dose-only effect
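Flags fluorescent or light-absorbing compounds by total fluorescence, S + 2P, at 555 nm excitation and 632 nm emission. Mixture: 20 nM Texas Red SRC2 peptide, 0.6 uM human TRb LBD, 1 uM T3, 5% DMSO; compound exposure 5 h at ambient temperature.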
TRb-SRC2 inh – qHTS for Inhibitors of the Interaction of Thyroid Hormone Receptor and Steroid Receptor Coregulator 2. Thyroid hormone receptor beta (Homo sapiens), P10828. TRbeta-SRC2 peptide binding, fluorescence polarization; receptor liganded with 1 µM T3. Potency, µM (titrated, usually from 106 µM), usual class: inhibitors. 0.065% of 280,000 active. AID 1469, 2008; also: nearly all actives have a fitted effect of over 50% in size
Target sequence (P10828 whole entry, looked up): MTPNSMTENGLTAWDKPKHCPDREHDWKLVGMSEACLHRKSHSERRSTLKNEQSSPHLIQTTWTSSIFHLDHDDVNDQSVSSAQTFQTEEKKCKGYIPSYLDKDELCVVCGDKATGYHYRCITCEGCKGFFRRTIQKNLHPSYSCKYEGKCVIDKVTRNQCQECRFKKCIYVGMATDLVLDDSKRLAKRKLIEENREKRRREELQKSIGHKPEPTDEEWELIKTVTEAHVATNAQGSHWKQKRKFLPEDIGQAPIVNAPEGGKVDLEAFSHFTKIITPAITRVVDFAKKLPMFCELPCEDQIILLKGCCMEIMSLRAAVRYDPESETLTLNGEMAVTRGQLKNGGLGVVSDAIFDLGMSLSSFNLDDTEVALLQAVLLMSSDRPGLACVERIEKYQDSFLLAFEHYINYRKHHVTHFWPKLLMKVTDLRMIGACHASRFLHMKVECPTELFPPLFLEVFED
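Polarization signal, normalized between peptide-alone and full complex controls, measured compound effects on T3-liganded human TRb LBD (0.6 uM) binding 20 nM Texas Red SRC2 peptide after 5 hr.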
Tau ThT inhib – qHTS for Inhibitors of Tau Fibril Formation, Thioflavin T Binding; AID 1460, 2008; recombinant tau K18 P301L (four-repeat tau fragment), heparin-induced fibrillization, ThT fluorescence; 2.1% of 270,000 active; Potency, µM (doses to about 57.4 µM), most hits filed as inhibitors; Microtubule-associated protein tau (Homo sapiens), P10636; also: nearly all actives have a fitted effect of over 55% in size
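Heparin-induced fibrillization of the P301L-mutant K18 repeat-domain fragment of human tau was followed by ThT binding in quantitative high-throughput format.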
Numbers stand for hits; i = inactive; ? = inconclusive; nt = no result given; [ ] = another dose, or the depositor's remark. Unless noted, calls follow the shape of the dose curve; as a rule, active = well fitted curve in the direction sought with a large enough effect; inconclusive = small, poorly fitted or top-dose-only effect, or another doubt; inactive = no such curve, though single readings can be large; an effect the other way counts as inactive or inconclusive.

SMILES	Tau fluor counter	Tau fibril FP	KDM4E inh	TexasRed fluor	TRb-SRC2 inh	Tau ThT inhib
Nc1ncnc2c1ncn2[C@@H]1O[C@H](COP(=O)(O)OP(=O)(O)OP(=O)(O)OP(=O)(O)OC[C@@H]2O[C@H](n3cnc4c(N)ncnc43)[C@@H](O)[C@@H]2O)[C@H](O)[C@H]1O	i	i	?	i	i	i
Cc1ccc(-c2cc(C(=O)NN3CCOCC3)c3cc(Br)ccc3n2)o1	i	i	?	i	i	?
CNc1ccc(Br)cc(C(=O)/C=C/c2cccc(Cl)c2Cl)c1=O	?	?	i	i	i	7.1µM
Brc1ccc2nc(-c3c[nH]c4ccccc34)cn2c1	?	i	?	i	i	10µM
COc1ccc(NC(=O)C2=CCN(S(=O)(=O)c3ccccc3)CC2)cc1OC	?	i	i	i	i	nt
CC1=Nc2ccccc2/C1=C/c1nc(-c2ccc(C)s2)oc1O	5µM[quencher]	i	?	?	i	2.8µM
O=C1c2c(O)cc(O)cc2O[C@@]12c1c(cc(O)c3c1O[C@H](c1ccc(O)cc1)[C@@H](O)C3)O[C@@H]2c1ccc(O)cc1	?	i	i	i	i	?
Nc1ccc(C(=O)OCC(=O)N2CCc3ccccc3C2)cc1[N+](=O)[O-]	i	i	i	i	i	i
COc1cc(S(=O)(=O)N2CCCCC2)ccc1NC(=O)/C=C/c1ccccc1	?	i	?	i	i	i
CCn1c(SCC(N)=O)nc2sc3c(c2c1=O)CCN(C)C3	i	?	?	i	i	?
Oc1ccc(Cl)cc1/C=C/c1ccc2cccc(O)c2n1	25µM[quencher]	?	i	i	i	?
CSc1ccccc1NC(=O)C(=O)c1c[nH]c2ccccc12	?	10µM	i	i	i	i
CCOC(=O)c1ccc(Oc2cn[nH]c2-c2ccc(O)cc2O)cc1	13µM[quencher]	?	?	i	i	?
COc1ccc(NC(=O)c2ccc(Cn3cc(Cl)cn3)cc2)cc1	i[2.34 µM]	i	i	i	i	i
C/C(=N\NC(=O)c1ccncc1)c1cc2ccccc2oc1=O	i	i	14µM	i	i	?
Cc1cccc(OCCCC(=O)Nc2ccc(S(N)(=O)=O)cc2)c1	i	i	i	i	i	i
COC(=O)c1cc(NC(=S)Nc2cc(Cl)cc(Cl)c2)cc(C(=O)OC)c1	?	31.6µM	i	i	i	i
CN(C)CCCNc1c(C(=O)O)cnc2c1cnn2C	i	i	i	i	i	i
COc1ccccc1NS(=O)(=O)c1cccc(NC(=O)C2CC(=O)N(Cc3ccccc3)C2)c1 (configuration not stated)	?	i	i	i	i	i
CS(=O)(=O)NCCSCc1c(Cl)cccc1Cl	i	i	i	i	i	i
CC(=O)N(c1ccc(C)cc1)C1C=CS(=O)(=O)C1 (configuration not stated)	i	i	i	i	i	i
COc1cc2cc(C(=O)O)n(C)c2c(OC)c1OC	i	i	?	i	i	i
c1cc2c3c(cccc3c1)NC1(CCC3(CC1)Nc1cccc4cccc(c14)N3)N2	12.6µM[quencher]	i	?	i	i	15.8µM
Cc1ccc(Nc2nnc(-c3ccc(C)c(S(=O)(=O)N4CCOCC4)c3)c3ccccc23)c(C)c1	i	i	nt	0.014µM[quencher]	i	?
CCN(CC)C(=O)c1cc([N+](=O)[O-])cc2c1-c1ccc([N+](=O)[O-])cc1C2=C(C#N)C#N	?	?	?	i	i	31.6µM
O=C1c2ccccc2C(=O)c2c(NCCCN(CCO)CCO)cccc21	?	i	i	i	i	14µM
CC(C)CSC1=NSC2=NC(=O)/C(=C\c3ccccc3)C(=N)N12	i	i	i	i	i	?
Cc1ccccc1N=Cc1cccc(O)c1O	?	?	11µM	i	i	7.9µM
CC(=O)Nc1cccc(-c2csc(Nc3ccccn3)n2)c1	?	i	i	i	i	?
CCn1c(SCC(=O)N/N=C/c2ccc(C)o2)nnc1-c1ccc(C(C)(C)C)cc1	i	i	i	i	i	i
